Target: T1, Methionyl-tRNA synthetase, putative (Leishmania donovani (strain BPK282A1)) (UniProt E9BF75)
T1 sequence (whole entry): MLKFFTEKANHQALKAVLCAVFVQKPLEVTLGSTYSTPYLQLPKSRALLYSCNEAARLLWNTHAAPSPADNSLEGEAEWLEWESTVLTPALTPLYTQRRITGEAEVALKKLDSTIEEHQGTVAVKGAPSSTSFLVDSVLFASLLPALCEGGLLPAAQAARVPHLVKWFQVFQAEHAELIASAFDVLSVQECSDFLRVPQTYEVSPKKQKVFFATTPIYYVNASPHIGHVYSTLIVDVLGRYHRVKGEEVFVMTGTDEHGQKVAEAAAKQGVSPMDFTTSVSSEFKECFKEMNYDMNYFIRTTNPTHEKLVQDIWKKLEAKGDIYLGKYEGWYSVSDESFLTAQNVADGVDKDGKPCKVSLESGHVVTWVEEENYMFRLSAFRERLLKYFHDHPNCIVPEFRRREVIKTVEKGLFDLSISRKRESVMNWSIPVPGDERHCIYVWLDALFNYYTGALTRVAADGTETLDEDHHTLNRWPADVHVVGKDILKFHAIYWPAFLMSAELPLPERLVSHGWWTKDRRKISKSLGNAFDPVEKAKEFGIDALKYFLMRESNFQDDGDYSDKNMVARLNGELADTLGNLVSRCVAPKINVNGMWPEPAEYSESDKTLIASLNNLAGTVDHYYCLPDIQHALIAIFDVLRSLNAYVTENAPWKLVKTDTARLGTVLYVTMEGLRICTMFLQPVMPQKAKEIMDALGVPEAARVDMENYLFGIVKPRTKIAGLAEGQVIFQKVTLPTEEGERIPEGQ
Assay: Leishmania donovani Methionine tRNA synthetase (LdMetRS):v7. Dose response assay
Assay type: functional
Design: conc 80 nM, time 150 minutes

**Q.** With `O=C(O)CC1COCCN1C(=O)C1(c2ccc(Cl)cc2)CCC1` (centres undefined) as the compound, how does the PXC50 (MAX_EFFECT 1.360544218) read?
**A.** < 4

**Q.** And the PXC50 (MAX_EFFECT 1.449275362)?
**A.** < 4

**Q.** What about the PXC50 (MAX_EFFECT 4.378283713) of the same compound?
**A.** < 4

**Q.** For `Cn1ncc2c(NCCn3cccn3)nc(Nc3ccc(F)c(F)c3)nc21`, which PXC50 (MAX_EFFECT 33.72921615) is on record?
**A.** < 4

**Q.** What about the PXC50 (MAX_EFFECT 37.33905579) of the same compound?
**A.** < 4

**Q.** And the PXC50 (MAX_EFFECT 41.9729207)?
**A.** < 4

**Q.** Which PXC50 (MAX_EFFECT 7.798960139) does the source give for `CCc1[nH]c2c(CNc3cncc(C(=O)OC)n3)cc(C)cc2c1C` here?
**A.** < 4

**Q.** And the PXC50 (MAX_EFFECT 45.13888889)?
**A.** < 4

**Q.** What about the PXC50 (MAX_EFFECT 45.63758389) of the same compound?
**A.** < 4

**Q.** With `c1ccc(CNc2ncc(CN3CCCN4CCC[C@H]4C3)cn2)cc1` as the compound, how does the PXC50 (BOTTOM -0.610075864, HILLSLOPE 1.031656218, MAX_EFFECT 61.9047619, TOP 100.0) read?
**A.** 4.18

**Q.** And the PXC50 (BOTTOM -1.183822823, HILLSLOPE 1.053099151, MAX_EFFECT 65.67425569, TOP 100.0)?
**A.** 4.24

**Q.** What about the PXC50 (MAX_EFFECT 60.86956522) of the same compound?
**A.** < 4

**Q.** Which results are given for `COCCCNc1nc(Nc2ccc(F)c(F)c2)nc2c1cnn2C`?
**A.** PXC50 (BOTTOM 8.707474288, HILLSLOPE 1.018785888, MAX_EFFECT 82.18527316, TOP 91.55126405): 4.89; PXC50 (BOTTOM 8.755992534, HILLSLOPE 0.77848464, MAX_EFFECT 80.25751073, TOP 100.0): 4.77; PXC50 (BOTTOM -0.585436575, HILLSLOPE 0.774777818, MAX_EFFECT 86.07350097, TOP 105.947702): 4.83

**Q.** Which PXC50 (MAX_EFFECT 3.401360544) does the source give for `CC1COc2ccccc2N1C(=O)CCc1cscn1` (centres undefined) here?
**A.** < 4

**Q.** And the PXC50 (MAX_EFFECT 4.347826087)?
**A.** < 4

**Q.** And the PXC50 (MAX_EFFECT 6.479859895)?
**A.** < 4

**Q.** With `Cc1cc(Nc2nc(NCCO)c3cnn(C)c3n2)cc(C(F)(F)F)c1` as the compound, how does the PXC50 (MAX_EFFECT 17.18061674) read?
**A.** < 4

**Q.** What about the PXC50 (MAX_EFFECT 18.76208897) of the same compound?
**A.** < 4

**Q.** What about the PXC50 (MAX_EFFECT 22.9338843) of the same compound?
**A.** < 4

**Q.** What does the source list for `COc1ccccc1CN1CCC(c2nn(CCN)c3nccnc23)C1` (centres undefined)?
**A.** PXC50 (BOTTOM 6.910506635, HILLSLOPE 2.152998005, MAX_EFFECT 63.75838926, TOP 91.48778108): 4.15; PXC50 (BOTTOM -1.343168311, HILLSLOPE 1.212343279, MAX_EFFECT 59.72222222, TOP 92.89137202): 4.23; PXC50 (BOTTOM -1.505582699, HILLSLOPE 1.035538343, MAX_EFFECT 55.28596187, TOP 100.0): 4.07

**Q.** What does the source list for `Cc1ccc(CSc2nc(N)cc(NCC(=O)N3CCNCC3)n2)cc1`?
**A.** PXC50 (BOTTOM -2.199449509, HILLSLOPE 1.075485519, MAX_EFFECT 68.11594203, TOP 100.0): 4.29; PXC50 (BOTTOM -2.347869122, HILLSLOPE 1.011463002, MAX_EFFECT 66.66666667, TOP 100.0): 4.27; PXC50 (BOTTOM -6.039839519, HILLSLOPE 1.064095709, MAX_EFFECT 59.36952715, TOP 57.65563111): 4.81

**Q.** What does the source list for `NCC1Cc2cc(-c3nccc(N4CCC(O)CC4)n3)cc(Cl)c2O1` (centres undefined)?
**A.** PXC50 (BOTTOM 2.296775574, HILLSLOPE 1.512300698, MAX_EFFECT 82.17821782, TOP 96.63760695): 4.5; PXC50 (BOTTOM 6.226174125, HILLSLOPE 1.41403245, MAX_EFFECT 85.50724638, TOP 100.0): 4.49; PXC50 (BOTTOM -3.72600926, HILLSLOPE 1.42983, MAX_EFFECT 83.15412186, TOP 100.0): 4.35

**Q.** Which results are given for `Cn1ncc2c(NCCO)nc(Cl)nc21`?
**A.** PXC50 (MAX_EFFECT 0.234192037): < 4; PXC50 (MAX_EFFECT 8.148148148): < 4; PXC50 (MAX_EFFECT -0.662251656): < 4

**Q.** `CN(c1cccc(F)c1)c1nc(NCCO)c2cnn(C)c2n1` was tested. Which PXC50 (MAX_EFFECT 8.142493639) did it give?
**A.** < 4

**Q.** What about the PXC50 (MAX_EFFECT 9.649122807) of the same compound?
**A.** < 4

**Q.** And the PXC50 (MAX_EFFECT 12.83018868)?
**A.** < 4

**Q.** What does the source list for `Cc1cnn(CC2CN(Cc3nc(C)c4ccccc4n3)CCO2)c1` (centres undefined)?
**A.** PXC50 (MAX_EFFECT 29.53020134): < 4; PXC50 (MAX_EFFECT 39.58333333): < 4; PXC50 (MAX_EFFECT 44.19410745): < 4

**Q.** `CCC(C)NC(=O)c1ccc(-c2ccco2)[nH]c1=O` (centres undefined) was tested. Which PXC50 (MAX_EFFECT 4.72854641) did it give?
**A.** < 4

**Q.** What about the PXC50 (MAX_EFFECT 5.442176871) of the same compound?
**A.** < 4

**Q.** And the PXC50 (MAX_EFFECT 7.971014493)?
**A.** < 4

**Q.** Which results are given for `OCCNc1nc(Nc2cccc(Cl)c2)nc2ccsc12`?
**A.** PXC50 (BOTTOM 1.378134297, HILLSLOPE 1.322835543, MAX_EFFECT 77.47933884, TOP 79.16655544): 5.15; PXC50 (BOTTOM 6.064283009, HILLSLOPE 1.027674538, MAX_EFFECT 79.88394584, TOP 88.71842546): 4.91; PXC50 (BOTTOM -3.793761971, HILLSLOPE 0.936804969, MAX_EFFECT 83.25991189, TOP 91.73851926): 5.08

**Q.** What does the source list for `c1cc(-c2ccc3c(c2)CCC32CCN(c3nncs3)CC2)co1`?
**A.** PXC50 (BOTTOM 1.725579768, HILLSLOPE 1.730442881, MAX_EFFECT 81.97573657, TOP 100.0): 4.31; PXC50 (BOTTOM 2.845642281, HILLSLOPE 1.539467031, MAX_EFFECT 93.05555556, TOP 100.0): 4.55; PXC50 (BOTTOM 5.084669568, HILLSLOPE 1.629318142, MAX_EFFECT 90.60402685, TOP 100.0): 4.52

**Q.** `Cn1ncc2c(N3CCC[C@H]3CO)nc(Nc3ccc(F)c(F)c3)nc21` was tested. Which PXC50 (BOTTOM 3.354874327, HILLSLOPE 0.975942115, MAX_EFFECT 81.27853881, TOP 88.63537555) did it give?
**A.** 5.05

**Q.** And the PXC50 (BOTTOM 5.651213015, HILLSLOPE 1.001049773, MAX_EFFECT 83.58490566, TOP 90.01230887)?
**A.** 5.05

**Q.** And the PXC50 (BOTTOM 9.222423555, HILLSLOPE 1.183933311, MAX_EFFECT 81.21442125, TOP 84.5225205)?
**A.** 5.23

**Q.** For `Cn1ncc2c(NCCCn3cnnc3)nc(Nc3ccc(F)c(F)c3)nc21`, which PXC50 (BOTTOM 1.83375179, HILLSLOPE 0.958532355, MAX_EFFECT 86.4608076, TOP 100.0) is on record?
**A.** 4.67

**Q.** And the PXC50 (BOTTOM -0.68283143, HILLSLOPE 0.850398367, MAX_EFFECT 82.59187621, TOP 94.39900943)?
**A.** 4.98

**Q.** And the PXC50 (BOTTOM -3.068523854, HILLSLOPE 0.793433763, MAX_EFFECT 81.54506438, TOP 111.1617786)?
**A.** 4.55

— ChEMBL document CHEMBL3988442, “University of Dundee, Small-Polar-MMV Screening Library” (2021)
